# In PubChem BioAssay:
# Calls of active or inactive are those of the source. Unless noted, the rule behind the calls is not given here.
# How the values were obtained:
# [1] = compound effects on lung adenocarcinoma cell viability – A549, calcein-AM fluorescence, 48 h, basal, profiling panel (AID 1162); details: higher = more signal; note: test concentration not given here
# [2] = compound effects on differentiated 3T3-L1 adipocyte viability – cell-based, 3T3-L1 adipocytes, calcein-AM fluorescence, 48 h, basal, profiling panel (AID 1163); details: 3T3-L1 adipocytes viability, higher = more signal; note: test concentration not given here
# [3] = compound effects on hepatocellular carcinoma cell viability – HepG2, calcein-AM fluorescence, 48 h, basal, profiling panel (AID 1164); details: higher = more signal; note: test concentration not given here
# [4] = compound effects on multiple myeloma cell viability – MM1S, calcein-AM fluorescence, 48 h, basal, profiling panel (AID 1165); details: higher = more signal;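 note: viability of MM1S multiple myeloma cells under basal unstimulated conditions; test concentration not given here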
# [5] = calcein-AM signal in unstimulated myeloma cells – cell-based, calcein-AM fluorescence, 48 h, PK04 Diversity Set, profiling panel (AID 1166); details: RPMI8226 myeloma viability, higher = more signal;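 note: cells grown under basal conditions without added stimulus; test concentration not given here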
# [6] = JC-1 mitochondrial signal, unstimulated HepG2 cells – cell-based, JC-1 fluorescence, 24 h, 100 nL compound, profiling panel (AID 1167); details: HepG2 mitochondrial potential, higher = more signal; note: test concentration not given here
# [7] = JC-1 mitochondrial signal, unstimulated adipocytes – cell-based, JC-1 fluorescence, 3T3-L1 adipocytes, 24 h, 100 nL compound, profiling panel (AID 1168); details: JC-1 mitochondrial fluorescence, higher = more signal, called active from +8 up or from −8 down; note: test concentration not given here
# [8] = JC-1 mitochondrial signal, unstimulated myeloma cells – cell-based, JC-1 fluorescence, RPMI8226, 24 h, 100 nL compound, profiling panel (AID 1169); details: JC-1 mitochondrial potential fluorescence, higher = more signal; note: test concentration not given here
# [9] = JC-1 mitochondrial signal, unstimulated MM1S myeloma – cell-based, JC-1 fluorescence, 24 h, 100 nL compound, profiling panel (AID 1170); details: MM1S mitochondrial potential, higher = more signal; note: test concentration not given here
# [10] = resazurin metabolic signal in A549 cells – cell-based, resazurin fluorescence, 24 h, PK04 Diversity Set, profiling panel (AID 1171); details: A549 viability, higher = more signal, called active from +8 up or from −8 down; note: test concentration not given here
# [11] = resazurin metabolic signal in HepG2 cells – cell-based, resazurin fluorescence, 24 h, PK04 Diversity Set, profiling panel (AID 1172); details: HepG2 viability, higher = more signal; note: test concentration not given here
# [12] = budding yeast growth changes without added modifier – OD600, strain BY4716, 24 h, basal condition, primary screen (AID 1173); details: S. cerevisiae BY4716 growth, OD600, 24 h; higher = more signal, called active from +8 up or from −8 down
# [13] = viability profiling in MM1S myeloma cells – cell-based, resazurin fluorescence, basal, 24 h, PK04 Diversity Set, profiling panel (AID 1174); details: higher = more signal, called active from +8 up or from −8 down; note: test concentration not given here
# [14] = biological target: Dihydroorotate dehydrogenase (quinone), mitochondrial (Plasmodium falciparum (isolate 3D7)) (UniProt Q08210); assay: inhibition of P. falciparum DHODH – biochemical, C-terminal His tag, absorbance 600 nm, primary screen (AID 1175); details: PfDHODH enzyme, DCIP absorbance 600 nm; higher = more signal, called active from +8 up or from −8 down;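 note: recombinant parasite enzyme with a five histidine tag at its C terminus; test concentration not given here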
# [15] = inhibition of PAO1 biofilm formation – strain PAO1, LB-PBS medium, absorbance 600 nm, primary screen (AID 1176); note: test concentration not given here; details: P. aeruginosa PAO1 growth/biofilm, A600, 12 h; higher = more signal
# [16] = growth modulation of vineyard yeast isolate – strain RM11-1a, OD600, basal, 24 h, primary screen (AID 1177);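 note: cultures grown under basal conditions with no added stressor; test concentration not given here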; details: S. cerevisiae RM11-1a growth, OD600, 24 h; higher = more signal, called active from +8 up or from −8 down
# [17] = growth of efflux-deficient E. coli DRC39 – strain DRC39, OD650, 24 h, E. coli filamentation inducers, primary screen (AID 1178);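 note: growth measured as culture turbidity by optical density at 650 nm; test concentration not given here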; details: E. coli DRC39 acrAB, higher = more signal, called active from +8 up or from −8 down
# [18] = growth of efflux-deficient E. coli DRC39 – strain DRC39, OD650, 48 h, E. coli filamentation inducers, primary screen (AID 1179);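 note: screen aims at cell division blockers that make cells filament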; details: E. coli DRC39 delta-acrAB growth, higher = more signal, called active from +8 up or from −8 down
# [19] = viability profiling in RPMI8226 myeloma cells – cell-based, resazurin fluorescence, basal, 24 h, PK04 Diversity Set, profiling panel (AID 1180); details: higher = more signal;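 note: RPMI8826 multiple myeloma cell line at 5000 cells per well; test concentration not given here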
# [20] = biological target: E3 ubiquitin-protein ligase XIAP (Homo sapiens) (UniProt P98170); assay: small molecules binding XIAP protein – biophysical, small-molecule microarray, fluorescence 635 nm, primary screen (AID 1181); details: higher = more signal;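 note: score merges 667 nm emission and signal to noise over triplicate slides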
# Sequence of E3 ubiquitin-protein ligase XIAP (Homo sapiens) (P98170 whole entry, looked up): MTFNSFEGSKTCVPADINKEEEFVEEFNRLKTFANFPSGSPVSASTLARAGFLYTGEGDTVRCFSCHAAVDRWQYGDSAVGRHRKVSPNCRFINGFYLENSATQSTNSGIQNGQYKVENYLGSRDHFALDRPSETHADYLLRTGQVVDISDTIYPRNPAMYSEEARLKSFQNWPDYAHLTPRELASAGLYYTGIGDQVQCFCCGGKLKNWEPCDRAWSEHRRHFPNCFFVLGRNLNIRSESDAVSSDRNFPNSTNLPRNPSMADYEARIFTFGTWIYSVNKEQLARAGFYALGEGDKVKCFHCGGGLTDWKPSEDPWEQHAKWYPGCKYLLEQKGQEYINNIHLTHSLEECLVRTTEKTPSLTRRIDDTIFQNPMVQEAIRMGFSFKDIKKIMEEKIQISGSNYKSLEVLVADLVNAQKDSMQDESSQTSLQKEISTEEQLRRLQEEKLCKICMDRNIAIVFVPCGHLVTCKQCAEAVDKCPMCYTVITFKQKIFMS
# Sequence of Dihydroorotate dehydrogenase (quinone), mitochondrial (Plasmodium falciparum (isolate 3D7)) (Q08210 whole entry, looked up): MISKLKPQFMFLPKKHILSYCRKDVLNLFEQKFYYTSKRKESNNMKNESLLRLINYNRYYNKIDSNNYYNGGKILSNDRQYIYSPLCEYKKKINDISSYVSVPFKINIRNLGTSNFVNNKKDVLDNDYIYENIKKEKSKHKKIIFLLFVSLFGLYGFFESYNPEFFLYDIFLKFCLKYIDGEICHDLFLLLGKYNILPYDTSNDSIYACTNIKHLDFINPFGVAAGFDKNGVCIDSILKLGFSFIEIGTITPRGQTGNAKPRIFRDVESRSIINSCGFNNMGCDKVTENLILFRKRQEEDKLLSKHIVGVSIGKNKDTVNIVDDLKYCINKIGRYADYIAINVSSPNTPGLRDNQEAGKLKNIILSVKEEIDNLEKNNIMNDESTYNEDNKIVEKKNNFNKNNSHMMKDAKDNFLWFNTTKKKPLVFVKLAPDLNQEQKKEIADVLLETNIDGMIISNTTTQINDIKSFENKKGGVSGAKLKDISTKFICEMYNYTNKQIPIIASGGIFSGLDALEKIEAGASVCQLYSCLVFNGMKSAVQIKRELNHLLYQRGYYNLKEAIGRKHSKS
SMILES,z-score [1],z-score [2],z-score [3],z-score [4],z-score [5],z-score [6],z-score [7],z-score [8],z-score [9],z-score [10],z-score [11],z-score [12],z-score [13],composite z-score [14],z-score [15],z-score [16],z-score [17],z-score [18],z-score [19],composite z-score [20]
O=C1C2C=CC(C(O)C=Cc3ccc([N+](=O)[O-])cc3)N(Nc3ccccc3)C2C(=O)N1c1ccccc1 (stereo not given),2.48,-0.123,1.28,0.0385,-0.0477,-0.0526,-1.19 (inactive),-0.175,-0.951,-0.102 (inactive),-0.392,-2.88 (inactive),-1.44 (inactive),-0.162 (inactive),1.1 (inactive),-0.0358 (inactive),-0.125 (inactive),0.242 (inactive),0.185,-0.0103
COCCOC(=O)N1C(=O)[C@@]2(c3cc(C#CC4(O)CCCCCC4)ccc31)[C@H](C(=O)N1CCN(c3ncccn3)CC1)[C@H]1C(=O)O[C@H](c3ccccc3)[C@H](c3ccccc3)N1[C@@H]2c1ccccc1OCCO,-0.118,0.481,-0.594,-0.483,-1.98,-0.151,0.909 (inactive),-0.288,-0.589,-0.0171 (inactive),0.212,2.67 (inactive),-0.194 (inactive),0.97 (inactive),2.12 (inactive),3.05 (inactive),-0.322 (inactive),-0.473 (inactive),0.177,-0.068
COCCOC(=O)N1C(=O)[C@@]2(c3cc(C#CCNC(N)=O)ccc31)[C@H](c1ccc(OCCO)cc1)N1[C@H](c3ccccc3)[C@H](c3ccccc3)OC(=O)[C@H]1[C@@H]2C(=O)NC[C@H](O)c1ccccc1,-1.31,0.494,-0.542,-0.193,-0.158,-1.49,0.17 (inactive),0.235,-0.391,0.32 (inactive),0.637,1.82 (inactive),0.0592 (inactive),-1.88 (inactive),2.18 (inactive),1.54 (inactive),0.48 (inactive),-0.532 (inactive),-0.45,-0.153
[N-]=[N+]=NCc1ccccc1[C@H]1OC(c2ccc(OCCCO)cc2)=N[C@@]1(CCS(=O)(=O)c1ccccc1)C(=O)NCc1ccccc1,2.47,-0.0706,1.35,-0.65,0.414,-0.627,-0.0258 (inactive),-1.02,-0.531,1.73 (inactive),1.18,0.879 (inactive),-0.0789 (inactive),0.786 (inactive),-0.4 (inactive),2.19 (inactive),1.01 (inactive),0.536 (inactive),0.032,0.129
CN1C(=O)C2C=CC(C(O)c3cc(C(F)(F)F)cc(C(F)(F)F)c3)N(NC(=O)OC(C)(C)C)C2C1=O (stereo not given),-1.29,-0.122,-0.938,0.319,-1.06,-1.28,1.03 (inactive),0.191,0.546,1.14 (inactive),-0.725,-0.752 (inactive),-0.117 (inactive),-0.251 (inactive),-0.379 (inactive),0.215 (inactive),-0.676 (inactive),-1.22 (inactive),0.349,0.394
C=C(C(=O)CC[C@@H](OC(=O)c1ccccc1-c1ccccc1C(=O)O)c1ccccc1OCCO)C(C)C,-0.0081,0.707,-0.188,-2.67,-1.92,-1.1,0.758 (inactive),0.0612,-0.281,0.63 (inactive),0.942,-2.55 (inactive),0.132 (inactive),-1.52 (inactive),0.743 (inactive),-0.639 (inactive),0.475 (inactive),0.13 (inactive),0.131,0.209
C=C(/C(=C/C[C@H](OC(=O)c1ccncc1)c1cccc(OCCO)c1)c1cnc2ccccc2c1)C(C)C,-1.69,-1.31,-3.17,-3.07,-2.93,-0.437,-0.649 (inactive),-0.0462,-0.888,-1.68 (inactive),-0.982,-18.5 (active),-1.09 (inactive),-25.3 (active),0.285 (inactive),-22.1 (active),0.116 (inactive),-0.147 (inactive),-0.911,0.329
CO[C@H]1O[C@H](CO)[C@@H](OC(=O)Nc2ccc(C#N)cc2)[C@@H]2OC(=O)[C@H](Cc3cccc(Br)c3)C/C=C/C[C@@H](Cc3cccc(Br)c3)C(=O)O[C@@H]12,1.31,0.685,1.29,-1.71,-0.487,1.73,1.74 (inactive),-0.579,-0.935,-2.28 (inactive),-1.39,-0.253 (inactive),-3.14 (inactive),-0.631 (inactive),1.23 (inactive),0.99 (inactive),0.295 (inactive),0.432 (inactive),-2.37,-0.355
C=C[C@@H](C)[C@@H](OC(=O)Nc1ccc(SC)cc1)c1ccc(OCCO)cc1,-0.555,0.248,-1.37,-1.08,-0.425,-2.54,-0.75 (inactive),-0.15,-0.434,0.491 (inactive),0.627,-3.68 (inactive),-0.682 (inactive),0.05 (inactive),0.119 (inactive),0.296 (inactive),-0.68 (inactive),-0.504 (inactive),0.0167,0.0879
